In ChEMBL document CHEMBL3988442, “University of Dundee, Small-Polar-MMV Screening Library” (2021):

Legend:
[1] = molecular target: T1, Aspartate--tRNA(Asp/Asn) ligase (Mycobacterium tuberculosis (strain ATCC 25618 / H37Rv)) (UniProt P9WFW3); test: Assay for Asp RNA synthetase-1 from Mycobacterium tuberculosis; assay type: functional; design: scale not given: direction of the effect not stated beside the values; conditions: 30 µM; note: in the data most compounds retested in dose-response had high values
T1 sequence (whole entry): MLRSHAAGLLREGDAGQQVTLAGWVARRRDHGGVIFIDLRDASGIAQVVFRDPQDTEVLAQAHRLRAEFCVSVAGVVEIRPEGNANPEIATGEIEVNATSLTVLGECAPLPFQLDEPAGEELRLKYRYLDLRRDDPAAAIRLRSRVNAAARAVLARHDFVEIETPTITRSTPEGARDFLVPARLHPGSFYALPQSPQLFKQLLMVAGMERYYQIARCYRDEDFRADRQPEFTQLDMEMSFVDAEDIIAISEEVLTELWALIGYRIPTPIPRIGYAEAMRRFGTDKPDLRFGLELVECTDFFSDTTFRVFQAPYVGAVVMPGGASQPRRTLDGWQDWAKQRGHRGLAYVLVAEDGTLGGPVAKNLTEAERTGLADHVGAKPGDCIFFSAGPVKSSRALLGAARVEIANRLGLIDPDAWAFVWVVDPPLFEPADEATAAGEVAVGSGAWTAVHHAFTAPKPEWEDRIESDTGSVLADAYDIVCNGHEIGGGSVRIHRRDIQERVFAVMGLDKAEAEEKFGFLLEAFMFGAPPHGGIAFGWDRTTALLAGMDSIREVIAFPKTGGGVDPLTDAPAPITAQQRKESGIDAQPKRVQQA

[2] = molecular target: Shiga toxin 2 (Escherichia coli O157:H7) (UniProt P09385+P09386); test: E. coli 0.157:H7 Shiga Toxin SOP - stx2 screening assay; assay type: functional; design: scale not given: direction of the effect not stated beside the values; conditions: 30 µM

SMILES	Percent Effect [1]	Percent Effect [2]
COCc1ccccc1C(=O)NCCCN1CCCC1C(=O)N(C)C (centres undefined)	5.84%	-26.7%
CC(NC(=O)NCCNc1cnccn1)c1cccs1 (centres undefined)	-0.971%	-34.6%
O=C(Cc1csc(-c2nnc[nH]2)n1)N1CCCC1Cn1cccn1 (centres undefined)	-4.54%	5.43%
Cc1cnn(CC2CCCN2C(=O)c2cc(C)no2)c1 (centres undefined)	-4.16%	16.5%
Cc1cc(NC(=O)CN2CCOC(Cn3cccn3)C2)n(C)n1 (centres undefined)	-3.92%	-12.8%
c1cnnc(N2CCCC(NCc3nc(C4CC4)no3)C2)c1 (centres undefined)	6.87%	-18.7%
CC(=O)N1CCCN(C(=O)NCCc2ccc(Cl)s2)CC1	-3.04%	-19.8%
Cc1noc(Cl)c1CCC(=O)N1CCc2sccc2C1	-1.63%	18.9%
CCC1CCCCCN1C(=O)c1nnc2ccccc2c1N (centres undefined)	-3.53%	-2.87%
CC(C)C(Sc1nnnn1C1CC1)C(=O)NCc1cccnc1 (centres undefined)	-3.1%	-4.91%
c1ccc(C2CCCN2Cc2nnnn2C2CC2)cc1 (centres undefined)	-2.81%	-5.38%
Cc1cc(C)n(CC2CCCN2C(=O)c2ccc3c(c2)OCO3)n1 (centres undefined)	-1.99%	-23.4%
O=C(NCc1ccoc1)Nc1ccc(CN2CCOC2=O)cc1	-3.73%	-75.3%
CC1(C)CC(N(Cc2ccccc2)Cc2cccnc2)CC(C)(C)N1	-4.09%	-6.83%
CCc1ccc(S(=O)(=O)Nc2cc(C(=O)O)c(F)cc2F)s1	-4.19%	-16.1%
CCOc1ccc(CN2CCN(C(=O)c3ccc(C)n3C)CC2)cc1	2.42%	8.86%
CC(NC(=O)N(C)Cc1ccncc1)c1nncn1C (centres undefined)	-5.91%	-0.749%
CCOC(=O)C1CCN(C(=O)Cn2ccc3cc(Br)ccc32)CC1	-2.06%	-21.9%
CC(C)C(=O)N1CCN(C(=O)CCc2nnc(-c3ccccc3)o2)CC1	1.17%	-3.74%
COc1ccccc1CC(=O)N1CCC(NCc2c[nH]nc2C)CC1	4.54%	17.4%
c1cnn(CCNCc2csc(-c3ccsc3)n2)c1	-3.52%	-113%
CC(Cn1cccn1)NC(=O)Nc1ccc(N(C)C)nc1 (centres undefined)	1.98%	-47.5%
OCCOCCN1CCCC1c1nc2cc(F)ccc2[nH]1 (centres undefined)	-5.15%	-4.14%
FC(F)(F)c1nc(NC2CCCC2)c2ccccc2n1	0.562%	-0.0663%

SMILES	Percent Effect [1]	Percent Effect [2]
Cc1cnn(CC2CCCN2C(=O)c2cnc3n[nH]c(C)c3c2)c1 (centres undefined)	-3.6%	-40.6%
CN(c1cccnn1)C1CCN(C(=O)c2ccc3c(c2)COC3)CC1	-2.64%	13.1%
CC(C)Nc1nc2c(cc1C(=O)N(C)C)CCNCC2	3.61%	-0.0143%
CS(=O)(=O)NCc1cc2n(n1)CCCN(Cc1nc3ccccc3[nH]1)C2	-3.96%	22.6%
CCCN(CC)C(=O)c1cc2c(c3ccccc3n2C)n1C(=O)N(C)C	6.03%	2.44%
CC(C)n1[nH]c(=O)c2c1NC(=O)CC2c1cccc(OC(F)F)c1 (centres undefined)	0.474%	-12.1%
CCc1nc(CN2CCCN(C(=O)C(C)COC)CC2)cs1 (centres undefined)	-0.303%	-63.3%
COc1c(C)cnc(CN2CCC(C(=O)N(C)C)CC2)c1C	-0.91%	10.2%
CN(C)C(=O)N1C[C@@H]2CC[C@H](C1)N(C(=O)CCCn1cncn1)C2	1.35%	4.19%
O=C1NCCN1C1CCN(CCc2cccs2)CC1	-0.519%	4.4%
CCCNC(=O)c1sc(Nc2ccc(Cl)cn2)nc1C	-4.04%	-46.7%
COCCN(Cc1ccc(F)cc1Cl)C(=O)c1ccc(=O)[nH]n1	-1.92%	2.84%
Cn1cc(CN2CCOC3(CCCN(C(=O)c4ccco4)C3)C2)cn1 (centres undefined)	-0.297%	-4.96%
Cc1cc(-c2cnc(NCc3cccnc3)nc2C(C)C)on1	6.13%	10.2%
Cc1ccc(C(=O)NC(CN2CCCC2=O)c2ccccc2)c(=O)[nH]1 (centres undefined)	-6.44%	2.19%
COc1c(CNCCNC(=O)c2ccco2)c(C)nn1C	-2.68%	14.7%
CN(CC1COc2ccccc2O1)C(=O)NCCCn1cncn1 (centres undefined)	1.57%	21.4%
Cc1cccc(CN2CCc3nnc(CO)n3CC2)n1	0.728%	-10.4%
O=C(CCN1CCCC1C1CCCCC1)N1CCc2sccc2C1 (centres undefined)	2.02%	8.04%
CCCn1nc2c(cc1=O)CN(CC(=O)Nc1nnc(C)s1)CC2	8.7%	-2.85%
COc1ccc(OC)c(C(C)Nc2nc3c(C)nn(C)c3c(=O)n2C)c1 (centres undefined)	4.76%	-69.5%
COc1cc(C)nc(N2CCN(C(=O)c3ccccc3C)CC2)n1	6.7%	3.55%
O=C(Cn1ccc2sccc2c1=O)NCc1ccc2c(c1)OCO2	0.0437%	-8.21%
